Most compounds without a hit are left out; they make up all but 3.5% or so of the library.
GPR151 activ – activates the human receptor GPR151; Q8TDV0; PathHunter beta-arrestin GPR151 cells, luminescence; activation, % at 11.2 µM; hit rate 1% among 650,000; in the data active = activation above about 4.9%;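 also: 0% = median of compound wells and 100% = cells with positive control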
FBW7 activator – human FBW7 E3 ligase activation, primary screen; normalized activity (activation), % at 26.1 µM; Q969H0; hit rate 0.13% among 650,000; AlphaScreen FBW7–phospho-cyclin E peptide binding, activator screen; in the data active = normalized activity above about 1.9%;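 also: purified mutant Fbw7 with reduced substrate affinity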
TEAD-YAP inh – TEAD-YAP interaction inhibition | HEK-TIYL cells, TEAD-Gal4/YAP UAS-luciferase luminescence | inhibition, % at 9.12 µM | hit rate 1.4% among 640,000; in the data active = inhibition above about 32%;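 also: 0% = median of test compound wells and 100% = reference inhibitor wells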
MITF inh – inhibitors of human MITF; O75030; AlphaScreen MITF homodimerization, bead proximity signal; inhibition, % at 2.6 µM; hit rate 0.91% among 650,000; AID 1259374; in the data active = inhibition above about 50%;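 also: 0% = vehicle wells with protein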
Target sequence (O75030 whole entry, looked up): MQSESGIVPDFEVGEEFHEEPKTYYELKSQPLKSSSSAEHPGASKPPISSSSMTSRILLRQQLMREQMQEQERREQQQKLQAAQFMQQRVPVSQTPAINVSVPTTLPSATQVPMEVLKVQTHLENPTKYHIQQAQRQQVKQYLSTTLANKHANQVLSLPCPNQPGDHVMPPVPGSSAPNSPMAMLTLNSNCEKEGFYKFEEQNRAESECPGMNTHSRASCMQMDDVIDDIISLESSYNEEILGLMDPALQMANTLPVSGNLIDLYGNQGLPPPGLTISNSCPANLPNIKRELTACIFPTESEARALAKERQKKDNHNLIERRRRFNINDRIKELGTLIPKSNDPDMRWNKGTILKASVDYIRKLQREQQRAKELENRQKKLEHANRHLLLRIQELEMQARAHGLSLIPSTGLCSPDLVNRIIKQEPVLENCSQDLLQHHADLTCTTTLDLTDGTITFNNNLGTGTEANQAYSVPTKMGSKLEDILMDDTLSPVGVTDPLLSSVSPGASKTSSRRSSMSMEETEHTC
GPR151 conf act – human GPR151 activation, confirmation screen | shares compounds with GPR151 activ | GPR151 PathHunter beta-arrestin cells, luminescence, 90 min; % of EA-reagent control over plate median | activation, % at 11.2 µM | 6,700 tested, under 10 active;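 active = mean percent activation across replicates above the confirmation screen cutoff of 4.91%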
GPR119 counter – GPR119 activation, counter-screen for GPR151 activators. AID 1508611. GPR119 PathHunter beta-arrestin cells, luminescence, 90 min; 0 = compound-well median, 100 = enzyme-acceptor control. hit rate 0.3% among 6,700. activation, % at 11.2 µM. shares compounds with GPR151 activ;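 active = mean percent activation in the counterscreen above 29.09%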;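 also: counterscreen on off-target GPR119 to flag nonselective hits from the GPR151 activator screen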
Starred values were filed as active, the others as inactive; / = no result given; ! = not confirmed by another sample.

SMILES	GPR151 activ	FBW7 activator	TEAD-YAP inh	MITF inh	GPR151 conf act	GPR119 counter
CCCCc1ccc(-c2nc(C=Nc3ccc(F)cc3)c(O)o2)cc1	-0.3	0.0	5.1	3.6	/	/
CCn1c(SCC(N)=O)nc2ccc(I)cc2c1=O	0.1	-0.2	-3.6	8.4	/	/
O=C(CSc1nnnn1C1CCCC1)N1CCOCC1	-0.2	-0.3	-28.3	-6.5	/	/
CCN(CC)c1ccc(NC(=S)NCCO)c(C)c1	-0.3	0.2	5.8	5.8	/	/
CC(C)(C)n1nc2c(c1NC(=O)/C=C\c1ccco1)CSC2	-1.3	0.1	6.4	5.0	/	/
CCOC(=O)C1CCN(c2c(NCCN3CCOCC3)c(=O)c2=O)CC1	6.3*	0.3	0.7	10.3	-0.5	-17.6
C=CCc1cc(OC)ccc1OCCCCN(C)C	-1.5	-0.3	-7.3	14.9	/	/
Cc1nc(C(C)NC2CCN(c3cccc(NC(=O)c4ccncc4)c3)CC2)cs1 (configuration not stated)	-0.7	-0.1	-22.8	-3.3	/	/
COCCN1CCN(Cc2nc(NCc3ccc(C)o3)c3ccccc3n2)CC1	10.6*	-0.5	-9.7	-5.0	0.1	22.8
CCCCNC(=O)CCCCCn1c(=O)[nH]c2ccsc2c1=O	1.3	-0.1	1.1	-5.2	/	/
Cc1ccc(-n2c(-c3ccc4[nH]c(C)c(C)c4c3)n[nH]c2=S)cc1	5.5*	-0.2	-27.0	8.4	0.7	-3.7
CC(C)CCNc1c(-c2ccccc2)c(=O)c1=O	6.9*	-0.3	7.6	-9.2	1.4	0.3
COc1ccc(C(=O)N2CCC(N3CCC(C)CC3)CC2)cc1	6.5*	0.2	7.0	28.5	1.4	-0.9
NC(=O)COC(=O)c1cccc(S(=O)(=O)N2CCCc3ccccc32)c1	6.1*	0.0	-3.9	0.1	-0.4	-1.2
Cc1cc(C)n(-c2ccc(NC(=O)C3CCN(Cc4cnc(C)s4)CC3)cc2)n1	5.8*!	0.2	2.6	-6.7	0.3	-13.7
CC1CCCCN1S(=O)(=O)c1ccc2[nH]cc(C(=O)O)c(=O)c2c1 (configuration not stated)	1.3	0.1	-4.9	49.0	/	/
COc1cc2c(cc1C1NC(=S)NC(C)=C1C(=O)N(C)C)CCCC2 (configuration not stated)	8.9*	0.0	6.1	0.3	-0.4	-1.9
COc1cccc(/C=N/NC(=O)/C(=C\c2cccs2)NC(=O)c2ccccc2)c1O	6.2*	-0.2	15.5	-66.0	-0.3	-12.3
COc1cccc(CCNC(=O)c2cc(COc3ccc4ncccc4c3)on2)c1	5.9*	-0.1	31.9	-5.2	-1.2	-16.9
COc1cc(NC(=O)c2cnc(-c3csc4ccccc34)s2)cc(OC)c1OC	5.1*	-0.1	9.7	5.2	0.1	2.4
Cn1ccnc1SCc1cc(=O)c(OC(=O)c2ccccc2[N+](=O)[O-])co1	5.8*	0.5	6.2	12.3	-0.5	0.4
COc1ccccc1/C=C/C1=NC(=C\c2ccc(OC(C)=O)cc2)/C(=O)O1	-0.2	0.0	-4.5	5.3	/	/
CC(C)NC(=O)CCc1nnc2n(Cc3ccc(F)cc3)c(=O)c3ccccc3n12	8.0*	0.7	4.9	14.1	0.7	12.5
COc1cccc(-n2c(SCC(=O)Nc3cccc(Cl)c3)nc3n[nH]c(C)c3c2=N)c1	-1.5	-0.1	4.2	2.5	/	/
NC(=O)c1c(NC(=O)CSc2nnc(C3CC3)n2-c2ccccc2)sc2c1CCC2	0.1	-0.1	7.7	5.2	/	/
SMILES	GPR151 activ	FBW7 activator	TEAD-YAP inh	MITF inh	GPR151 conf act	GPR119 counter
CC(NC(=O)C12CC3CC(CC(C3)C1)C2)C(=O)N1CCOCC1 (configuration not stated)	5.0*	-0.7	-0.8	-4.6	-0.5	-7.1
CC(=O)c1cccc(-c2cccc(C(N)=O)c2)c1	4.8	0.1	-5.6	-0.1	/	/
CC1=C(C(=O)Nc2ccccc2)C(c2ccco2)C(C#N)=C(SCC(=O)Nc2ccc(F)cc2)N1 (configuration not stated)	5.9*	0.1	4.4	15.5	0.2	14.3
COc1cc(/C=N/NC(=O)CC2C(=O)NN=C2C)cc(OC)c1OC(C)=O (configuration not stated)	0.8	0.0	2.0	0.4	/	/
CN1CCN(c2ccc(-c3nc4ccc(C(=O)NCc5cccc(C(F)(F)F)c5)cc4s3)cc2)CC1	5.8*	0.2	16.2	-3.8	-1.0	-18.8
CC(C)(C)c1nc(Cc2ccc([N+](=O)[O-])cc2)no1	8.6*	0.0	0.0	-1.4	-0.7	2.2
CC(NC(=O)C(c1ccccc1)C1CCCCC1)c1nc(-c2ccncc2)n[nH]1 (configuration not stated)	2.3	-0.1	2.1	4.2	/	/
Cc1ccc(-c2c3c(nc4sc(C(=O)Nc5ccccc5)c(N)c24)CCCC3)cc1	-1.6	-0.1	2.2	-16.9	/	/
CN1CCCc2cc(C(CNC(=O)NC(C)(C)C)N(C)C)ccc21 (configuration not stated)	-0.6	0.0	1.2	8.8	/	/
COCCn1nnnc1C(c1cc2cccc(C)c2[nH]c1=O)N1CCCCCC1 (configuration not stated)	0.3	0.4	6.9	6.0	/	/
O=[N+]([O-])c1ccc(N2CCN(Cc3ccccc3[N+](=O)[O-])CC2)cc1	1.2	-0.6	27.3	8.6	/	/
O=C(NC1CCCCC1)c1ccc(F)c(F)c1	5.8*	0.1	8.0	-10.5	0.1	-17.8
O=C(CSCCc1ccccn1)Nc1ccccc1Cl	8.0*	-0.3	-13.1	2.5	0.0	-0.4
Cn1nnc2c(N3CCN(C(=O)COc4ccc5ccccc5c4)CC3)ncnc21	5.1*	0.2	3.4	8.2	-1.0	-3.6
CC(C)N1CCN(Cc2ccc(OC3CCCC3)cc2)CC1CCO (configuration not stated)	17.3*	0.1	12.7	10.3	-0.9	1.6
O=C(NC1CCCCC1)c1ccc(-n2cccc2)cc1	5.8*	-0.1	-44.0	18.7	0.4	-3.0
O=S(=O)(CCOc1nc2cc(Cl)ccc2cc1CNC1CCOC1)c1ccccc1 (configuration not stated)	6.8*	-0.2	1.2	13.6	0.3	12.4
O=C(Nc1cccc(-c2cn3ccccc3n2)c1)c1cc2cc(Br)cc(Br)c2oc1=O	1.4	0.2	-9.6	5.6	/	/
CCOc1ccc2[nH]c3cc([N+](=O)[O-])ccc3c(=O)c2c1	0.1	0.9	9.1	12.9	/	/
CC(C)NC(=O)COC(=O)c1cccc(I)c1	0.7	-0.2	4.2	-8.3	/	/
COC(=O)c1c(NC(=O)c2cc(-c3ccc(CC(C)C)cc3)nc3ccccc23)sc(C)c1-c1ccccc1	5.1*	1.0	3.8	14.4	2.0	17.2
CCOC(=O)/C(C#N)=C/Nc1ccccc1NS(=O)(=O)c1ccc(C)c(C)c1	5.5*	0.3	-3.2	1.7	-0.6	-16.3
Cc1ccc(C(C)CCN2CCC3(CCC(CNC(=O)c4ccccc4)O3)CC2)o1 (configuration not stated)	0.7	0.1	2.4	14.8	/	/
O=C(COc1ccc(C(=O)NCCc2ccccc2)cc1)Nc1ccccc1F	27.6*	0.4	2.2	13.4	-1.4	-4.8
COc1ccccc1C(=O)NCCn1cc(SCC(=O)Nc2cc(C(F)(F)F)ccc2Cl)c2ccccc21	1.1	-0.1	6.7	16.3	/	/
CC(=O)Nc1ccc(NC(=O)c2cnc(-c3ccccc3)s2)cc1	5.9*	-0.1	-5.8	5.7	-0.9	-12.0
